In PubChem BioAssay AID720519 (National Center for Advancing Translational Sciences (NCATS), 2013):
Inconclusive results are not listed. The source made the active and inactive calls. Calls follow the shape of the dose curve; as a rule, active = well fitted activation curve with a large enough effect; inconclusive = small, poorly fitted or top-dose-only effect; inactive = flat fitted curve, though single readings scatter.

Assay: qHTS for Inhibitors of Cell Surface uPA Generation: Confirmatory Assay for Cherry-picked Compounds; also: 0% is about no effect
Settings: cell surface uPA activity generation, qHTS confirmation; series mostly up to 115 µM; inhibition: at the top concentration
Procedure, shortened: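 RAW 264.7 cells at 4000/well, incubated overnight, then treated with compounds. After 24 h at 37 C, viability was read by ATPlite luminescence. An increase in signal indicates blocked uPA-dependent LF entry.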

inhibition, inactive:
COc1ccccc1N1CCN(C2CC(=O)N(c3ccccc3)C2=O)CC1 (centres undefined) -2.5%
CSc1nc(-c2ccccc2)nc(C(Cl)Cl)n1 -3.76%
Cc1cc(NC(=O)COc2cccc([N+](=O)[O-])c2)no1 -2.33%
Cc1cc(N2C(=O)C(O)=C(C(=O)c3ccco3)C2c2ccc(Cl)cc2)no1 (centres undefined) -3.05%
CCOCc1nnc(NC(=O)C2CCN(C(=O)C3CC(=O)N(c4ccc(C)cc4)C3)CC2)s1 (centres undefined) -1.89%
CCC(CC)Nc1ccc(C(CC(N)=O)NC(=O)Cc2ccc(Br)cc2)cc1[N+](=O)[O-] (centres undefined) -2.62%
CC(C)c1ccc(C2/C(=C(\O)c3ccc4c(c3)OCCO4)C(=O)C(=O)N2CCN2CCOCC2)cc1 (centres undefined) -0.762%
Cc1cc(C)cc(NC(=O)COC(=O)CCn2c(C)csc2=O)c1 -1.09%
Cc1ccc(NC(=S)N2CCN(Cc3ccc4c(c3)OCO4)CC2)c(C)c1 -3.55%
CCN(CC)C(=O)Cn1cc(/C=C(\C#N)C(=O)NC2CC2)c2ccccc21 1.37%
Cc1ccc(-n2nc3c(c2NC(=O)c2ccc4c(c2)OCO4)CS(=O)C3)c(C)c1 (centres undefined) 1.56%
Cc1ccc(OCc2cc(C(=O)N(C)Cc3cc(C4CC4)n[nH]3)no2)cc1C -3.14%
CC(=O)Nc1ccc(OS(=O)(=O)c2c(C)cc(C)cc2C)cc1 -3.5%
Cc1ccc(/C=C/C(=O)O)cc1S(=O)(=O)N1CCc2ccccc21 -3.41%
C=CCOC(=O)C1=C(C)NC(C)=C(C(=O)OCC=C)C1c1cn(-c2ccccc2)nc1-c1ccco1 2.24%
CCOCCCn1c(SCC(=O)Nc2cc(OC)ccc2OC)nc2ccccc2c1=O -3.62%
CCOc1ccc(OCC)c(NC(=O)c2ccc(CNc3c(N4CCCC4)c(=O)c3=O)cc2)c1 -4.06%
CCCN1CCN(CC(=O)Nc2nncs2)CC1 1.56%
O=C(CSc1ccc(Cl)cc1)Nc1ccc(C2SCCS2)cc1 0.585%
O=C1C[C@@H]2CCN3C(=O)CCC[C@@H]([C@H]23)[C@H]1Cc1ccccc1 -1.18%
[N-]=[N+]=NC1C[C@H](n2ccc(=O)[nH]c2=O)O[C@@H]1CO (some centres undefined) -2.21%
CC(C)(C)OC(=O)C[C@@H]1C/C=C\C[C@@H](CC(=O)N(CCO)Cc2ccccc2)C(=O)N[C@H](Cc2c[nH]c3ccccc23)COC1=O -3.72%
Cc1nc(N2CCN(c3ccc(Cl)cc3)CC2)[nH]c(=O)c1C 0.535%
COc1ccc([C@H]2CC(=O)C=C(c3ccc(CNC(=O)OC(C)(C)C)cc3)C2)cc1 -2.37%
Cc1c(C(=O)N(Cc2ccccc2Cl)C2CCS(=O)(=O)C2)oc2ccccc12 (centres undefined) -3.3%
COc1cccc(CNC(=O)C2CCCN(S(=O)(=O)c3ccc4c(c3)C(C)(C)C(=O)N4C)C2)c1 (centres undefined) -0.161%
Cc1cc(C)c(S(=O)(=O)N2CCCOC2CNC(=O)C(=O)NCc2cccs2)c(C)c1 (centres undefined) -0.442%
Cn1c(=O)n(CC(=O)O)c(=O)c2c1nc1n2CCCN1CCc1ccccc1 -2.69%
Cc1ccc(S(=O)(=O)N2CCC(C(=O)OC(C)C(=O)NC3CCCCC3C)CC2)cc1 (centres undefined) -0.0734%
COc1cc(C(=O)N/N=C(\Cc2ncc[nH]2)c2ccccc2)cc(OC)c1OC 0.667%
O=C(CN1CCN(Cc2ccc(Cl)cc2)C1=O)NCc1cccs1 -1.61%
CC/C(=N\Nc1ccccc1[N+](=O)[O-])c1ccc(O)cc1 -2%
COc1ccc(NC(=O)Nc2nnc(N3CCCCC3C)s2)cc1OC (centres undefined) -1.68%
CCCCN(CC)CCNC(=O)c1cc2cc3ccc(Cl)cc3nc2o1 -3.31%
Cn1c(C2CCCCC2)nc2cc(N)ccc21 -2.73%
COc1cccc(NC(=S)NCc2ccc3c(c2)cc(C)n3C)c1 -3.09%
CCN(CC)CCCn1c2c(c(SCC(=O)Nc3cccc4ccccc34)nc1=O)CCC2 -3.24%
COc1ccc(C2NC(=O)CCC2[N+](=O)[O-])c(OC)c1OC (centres undefined) -2.72%
COc1cc(CCC(=O)OCC(=O)NCc2ccccc2)cc(OC)c1OC 0.19%
